# Source: PubChem BioAssay (EPA / NIEHS)
# “And” between values parts separate entries of the source, which are not always exact repeats. Equal values may be shown once. A structure can be active in one record and inactive in another. The source made the active and inactive calls. The calls were made as follows: active = hit-call score of the fitted dose curve at least 0.9, where 1 is the maximum; inactive = score below 0.9.
# Target: Hepatocyte nuclear factor 3-beta (Homo sapiens) (UniProt Q9Y261)
# Experiment: ATG_FoxA2_CIS: Attagene CIS-FACTORIAL HepG2 Assay for human Forkhead box A2 (FOXA2) (AID 2282942)
# Conditions: HepG2 cis-reporter transcription factor activity, 24 h; actives raise or lower the signal
# Procedure: ATG_CIS is a cell-based, multiplexed-readout assay that uses HepG2, a human liver cell line, with measurements taken at 24 hours after chemical dosing in a 24-well plate.ATG_FoxA2_CIS is one of 52 assay component(s) measured or calculated from the ATG_CIS assay. It is designed to make measurements of mRNA induction, a form of inducible reporter, as detected with fluorescence intensity signals by Reverse transcription polymerase chain reaction (RT-PCR) and Capillary electrophoresis technology.Data from the assay component ATG_FoxA2_CIS was analyzed into 1 assay endpoint. This assay endpoint, ATG_FoxA2_CIS, was analyzed with bidirectional fitting relative to DMSO as the negative control and baseline of activity. Using a type of inducible reporter, measures of mRNA for gain or loss-of-signal activity can be used to understand the reporter gene at the transcription factor-level as they relate to the gene FOXA2. Furthermore, this assay endpoint can be referred to as a primary readout, because this assay has produced multiple assay endpoints where this one serves a reporter gene function. To generalize the intended target to other relatable targets, this assay endpoint is annotated to the dna binding intended target family, where the subfamily is forkhead box protein.
# Human liver HepG2 cells are transiently transfected with multiple reporter transcription units (MRTUs) in 6-well plates using FuGene 6 reagent (Roche; 3 ml FuGene/1 mg DNA). The MRTU constructs are regulated by a cis-regulating element (promoter). […] A major difference between the CIS and TRANS system is that in CIS activities of endogenous TFs are measured, whereas the TRANS assay evaluates changes in activities of exogenous, chimeric NR-Gal4 proteins. […] At the end of 24 hour incubation, total RNA was isolated using TriZol reagent (Invitrogen). The isolated RNA is then reverse-transcribed using oligo(dT) primer and Mo-MLV reverse transcriptase (Invitrogen) with DNAse I (Ambion) treatment for 30 min. The one-tenth of the produced cDNA was amplified by PCR using Taq DNA polymerase (Invitrogen) and two reporter sequence-specific primers. The PCR products were fluorescently labeled by primer extension with 6-arboxyfluorescein (6-FAM) 5'-labeled reporter sequence-specific primer (2 min at 95 C, 20 s at 68 C and 10 min at 72 C) and these products were digested with 5U of HpaI (New England Biolabs) for 2h at 37 C. The fragments were purified using Qiaquick PCR columns (Qiagen), analyzed on an ABI 3130xL genetic analyzer (Applied Biosystems) with peak positions identified by using a set of X-rhodamine (ROX)-labeled MapMarker1000 molecular weight standards (BioVentures). The raw capillary electrophoresis data was processed using Attagraph software (Attagene).
# Hepatocyte nuclear factor 3-beta (Homo sapiens), sequence (Q9Y261 whole entry, looked up): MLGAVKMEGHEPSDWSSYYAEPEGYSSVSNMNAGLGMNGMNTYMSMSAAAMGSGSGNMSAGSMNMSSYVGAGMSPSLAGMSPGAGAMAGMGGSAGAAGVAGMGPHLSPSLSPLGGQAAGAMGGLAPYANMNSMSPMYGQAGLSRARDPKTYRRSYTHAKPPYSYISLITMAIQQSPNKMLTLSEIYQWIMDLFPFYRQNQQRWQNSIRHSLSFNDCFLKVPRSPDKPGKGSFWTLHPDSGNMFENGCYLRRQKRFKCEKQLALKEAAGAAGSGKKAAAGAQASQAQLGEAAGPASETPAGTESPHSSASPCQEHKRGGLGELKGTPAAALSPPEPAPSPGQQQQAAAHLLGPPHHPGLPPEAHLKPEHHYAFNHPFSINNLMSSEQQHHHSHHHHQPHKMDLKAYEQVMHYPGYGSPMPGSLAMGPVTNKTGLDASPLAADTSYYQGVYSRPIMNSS
SMILES,AC50,outcome
OCCC(F)(F)C(F)(F)C(F)(F)C(F)(F)C(F)(F)C(F)(F)C(F)(F)C(F)(F)F,51.9 µM (active) and 235 µM (active),
CC(O)CO (stereo not given),,inactive
NCC(F)(F)C(F)(F)C(F)(F)C(F)(F)C(F)(F)C(F)(F)C(F)(F)F,,inactive
Cc1cc(CCN2CCN(c3nsc4ccccc34)CC2)cc2c1NC(=O)CC2(C)C,,inactive
Cc1ccc(S(=O)(=O)O)c(C)c1,,inactive
Nc1cccc2c(N)cccc12,,inactive
CN(C)C=O,,inactive
CCCCCCCC(=O)O,,inactive
CCC(C)(C)C1CCC(O)CC1 (stereo not given),,inactive
COCC(C)O (stereo not given),,inactive
O=C(OCCOCCOC(=O)c1ccccc1)c1ccccc1,,inactive
CC[C@H](C)[C@@H](C(=O)O)n1sc2ccccc2c1=O,,inactive
COc1ccc([N+](=O)[O-])cc1N,,inactive
C[C@@H]1C[C@H]2[C@@H]3CCC4=CC(=O)C=C[C@]4(C)[C@@]3(F)[C@@H](O)C[C@]2(C)[C@@]1(O)C(=O)COP(=O)(O)O,,inactive
c1ccc2c(c1)ccc1ccccc12,,inactive
Oc1cc2ccccc2c2ccccc12,,inactive
CCc1nn(C2CCCCC2)c2cc(C3(C#N)CCC(C(=O)O)CC3)ccc12 (stereo not given),,inactive
Cc1cc(C)c(O)c(C)c1,,inactive
CCC(=C(c1ccc(O)cc1)c1ccc(OCCN(C)C)cc1)c1ccccc1,,inactive

SMILES,AC50,outcome
CCCOc1sc(C(=O)N2CCC(c3cc(CN)ccc3F)CC2)c(C)c1Br,,inactive
CC#C[C@]1(O)CC[C@H]2[C@@H]3CCC4=CC(=O)CCC4=C3[C@@H](c3ccc(N(C)C)cc3)C[C@@]21C,58.4 µM (active),inactive
NC(=O)N1C(=O)C(C(=O)c2cc(Cl)cs2)c2cc(F)c(Cl)cc21 (stereo not given),,inactive
CCCCCCCCOC(=O)CCCCCCCCC(=O)OCCCCCCCC,,inactive
CC(=O)CC(C)(C)O,,inactive
CCc1ccc(CCOc2ccc(CC3SC(=O)NC3=O)cc2)nc1 (stereo not given),,inactive
CC(C)(C)c1cc(C(C)(C)C)c(O)c(C(C)(C)C)c1,,inactive
CC[C@H](c1ccc(O)cc1)[C@@H](CC)c1ccc(O)cc1,,inactive
CCCCCCCCCCCCCC[N+](C)(C)C,,inactive
CCCOC(=O)c1ccc(O)cc1,,inactive
O=C(/C=C/c1ccc(O)cc1)CC(=O)/C=C/c1ccc(O)cc1,,inactive
O=C1OC2(c3ccccc31)c1cc(Br)c(O)c(Br)c1Oc1c2cc(Br)c(O)c1Br,,inactive
O=C(O)Cc1cc(I)c(Oc2cc(I)c(O)c(I)c2)c(I)c1,83.7 µM (active),inactive
CCCCC(CC)COC(=O)CCCCC(=O)OCc1ccccc1 (stereo not given),,inactive
CC(C)CCCCCCOC(=O)CCCCC(=O)OCCCCCCC(C)C,,inactive
CC(C)(C)CC(C)(C)c1ccc(O)c(-n2nc3ccccc3n2)c1,,inactive
CCCCCCC(=O)O,,inactive
OCCC(F)(F)C(F)(F)C(F)(F)C(F)(F)C(F)(F)C(F)(F)F,,inactive
N#C[C@@H]1CC(F)(F)CN1C(=O)CNC1CC2CCC(C1)N2c1ncccn1 (stereo not given in full),,inactive
